Data as given in PubChem BioAssay (EPA / NIEHS).
Results filed as inconclusive are left out. Activity calls are given as the source filed them. The calls were made as follows: active = hit-call score of the fitted dose curve at least 0.9, where 1 is the maximum; inconclusive = response in the unintended direction; inactive = score below 0.9.

Legend:
[1] = biological target: human Tyrosine Protein Kinase Receptor Tie-2 (Tie2), TEK (gene 7010) (UniProt Q02763); assay: NVS_ENZ_hTie2: NovaScreen (NVS) Enzymatic Assay for human Tyrosine Protein Kinase Receptor Tie-2 (Tie2) (AID 2283225)
Summary of the method: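 Recombinant human Tie2 kinase activity was read cell-free by fluorescence with electrophoretic mobility shift, 1 hour after dosing. The screen used 25 uM in duplicate, then concentration-response up to 50 uM. Signal loss was scored against DMSO.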

[2] = biological target: human Tropomyosin Receptor Kinase A (TRKA), NTRK1 (gene 4914) (UniProt P04629); assay: NVS_ENZ_hTrkA: NovaScreen (NVS) Enzymatic Assay for human Tropomyosin Receptor Kinase A (TRKA) (AID 2283224)
Summary of the method: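 Recombinant human TrkA activity read after 1 h by fluorescence with electrophoretic mobility shift separating substrate and product. Primary screen in duplicate at 25 uM; actives were rerun in concentration-response up to 50 uM. Loss of signal versus DMSO.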

[3] = biological target: human Raf-1 Proto-Oncogene, serine/threonine Kinase (RAF1), RAF1 (gene 5894) (UniProt P04049); assay: NVS_ENZ_hRAF1: NovaScreen (NVS) Enzymatic Assay for human Raf-1 Proto-Oncogene, serine/threonine Kinase (RAF1) (AID 2283216)
Summary of the method: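 Cell-free recombinant kinase with specific fluorescent substrate, product separated by electrophoretic mobility shift; read 1 h after dosing. Primary screen at 25 uM in duplicate; hits then run in concentration-response up to 50 uM, fitted as loss of signal versus DMSO.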

[4] = biological target: human Protein Tyrosine Phosphatase Receptor Type M (PTPRM), PTPRM (gene 5797) (UniProt P28827); assay: NVS_ENZ_hPTPRM: NovaScreen (NVS) Enzymatic Assay for human Protein Tyrosine Phosphatase Receptor Type M (PTPRM) (AID 2283215)
Summary of the method: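 Cell-free recombinant PTPRM with fluorogenic substrate; product separated from substrate by electrophoretic mobility shift and read by fluorescence, 1.33 h after dosing. Primary screen single concentration (25 uM) in duplicate; actives retested in concentration series; loss of signal versus DMSO.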

[5] = biological target: human Sirtuin 2 (SIRT2), SIRT2 (gene 22933) (UniProt Q8IXJ6); assay: NVS_ENZ_hSIRT2: NovaScreen (NVS) Enzymatic Assay for human Sirtuin 2 (SIRT2) (AID 2283217)
Summary of the method: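 Cell-free recombinant human SIRT2, fluorescent substrate with product separated by electrophoretic mobility shift, 1 hr. Screened in duplicate at 25 uM; hits rerun singly in concentration-response up to 50 uM, relative to DMSO.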

[6] = biological target: human Sirtuin 1 (SIRT1), SIRT1 (gene 23411) (UniProt Q96EB6); assay: NVS_ENZ_hSIRT1: NovaScreen (NVS) Enzymatic Assay for human Sirtuin 1 (SIRT1) (AID 2283219)
Summary of the method: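 Cell-free recombinant SIRT1 with a fluorescent substrate; substrate and product separated by electrophoretic mobility shift and read by fluorescence intensity, 1 h after dosing. Primary screen at 25 uM in duplicate; hits re-run in concentration-response up to 50 uM, relative to DMSO.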

[7] = biological target: human Sirtuin 3 (SIRT3), SIRT3 (gene 23410) (UniProt Q9NTG7); assay: NVS_ENZ_hSIRT3: NovaScreen (NVS) Enzymatic Assay for human Sirtuin 3 (SIRT3) (AID 2283222)
Summary of the method: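 Cell-free enzyme assay with recombinant protein and fluorescent substrate, product separated by electrophoretic mobility shift; read 1 hour after dosing. Screened in duplicate at 25 uM, then singleton concentration-response up to 50 uM; loss of signal versus DMSO.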

[8] = biological target: human Protein Tyrosine Phosphatase Receptor Type F (PTPRF), PTPRF (gene 5792) (UniProt P10586); assay: NVS_ENZ_hPTPRF: NovaScreen (NVS) Enzymatic Assay for human Protein Tyrosine Phosphatase Receptor Type F (PTPRF) (AID 2283213)
Summary of the method: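 Cell-free fluorescence enzyme assay with recombinant protein and substrate; product separated by electrophoretic mobility shift. Read 1 h after dosing, single 25 uM duplicate screen, then concentration-response up to 50 uM; loss of signal vs DMSO.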

[9] = biological target: human SRC Proto-Oncogene, Non-receptor Tyrosine Kinase (SRC), SRC (gene 6714) (UniProt P12931); assay: NVS_ENZ_hSRC: NovaScreen (NVS) Enzymatic Assay for human SRC Proto-Oncogene, Non-receptor Tyrosine Kinase (SRC) (AID 2283223)
Summary of the method: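 Cell-free kinase activity assay with fluorescent substrate, product separated by electrophoretic mobility shift, read 1 h after dosing. Duplicate single point at 25 uM, then concentration-response up to 50 uM; loss of signal versus DMSO.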

[10] = biological target: human Rho Associated Coiled-coil Containing Protein Kinase 1 (ROCK1), ROCK1 (gene 6093) (UniProt Q13464); assay: NVS_ENZ_hROCK1: NovaScreen (NVS) Enzymatic Assay for human Rho Associated Coiled-coil Containing Protein Kinase 1 (ROCK1) (AID 2283214)
Summary of the method: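 Cell-free recombinant human ROCK1 activity assay; fluorescent substrate and product separated by electrophoretic mobility shift, read 1 h after dosing. Screened in duplicate at 25 uM; loss of signal versus DMSO baseline scored as inhibition.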

human Rho Associated Coiled-coil Containing Protein Kinase 1 (ROCK1), ROCK1 (gene 6093), sequence (Q13464 whole entry, looked up): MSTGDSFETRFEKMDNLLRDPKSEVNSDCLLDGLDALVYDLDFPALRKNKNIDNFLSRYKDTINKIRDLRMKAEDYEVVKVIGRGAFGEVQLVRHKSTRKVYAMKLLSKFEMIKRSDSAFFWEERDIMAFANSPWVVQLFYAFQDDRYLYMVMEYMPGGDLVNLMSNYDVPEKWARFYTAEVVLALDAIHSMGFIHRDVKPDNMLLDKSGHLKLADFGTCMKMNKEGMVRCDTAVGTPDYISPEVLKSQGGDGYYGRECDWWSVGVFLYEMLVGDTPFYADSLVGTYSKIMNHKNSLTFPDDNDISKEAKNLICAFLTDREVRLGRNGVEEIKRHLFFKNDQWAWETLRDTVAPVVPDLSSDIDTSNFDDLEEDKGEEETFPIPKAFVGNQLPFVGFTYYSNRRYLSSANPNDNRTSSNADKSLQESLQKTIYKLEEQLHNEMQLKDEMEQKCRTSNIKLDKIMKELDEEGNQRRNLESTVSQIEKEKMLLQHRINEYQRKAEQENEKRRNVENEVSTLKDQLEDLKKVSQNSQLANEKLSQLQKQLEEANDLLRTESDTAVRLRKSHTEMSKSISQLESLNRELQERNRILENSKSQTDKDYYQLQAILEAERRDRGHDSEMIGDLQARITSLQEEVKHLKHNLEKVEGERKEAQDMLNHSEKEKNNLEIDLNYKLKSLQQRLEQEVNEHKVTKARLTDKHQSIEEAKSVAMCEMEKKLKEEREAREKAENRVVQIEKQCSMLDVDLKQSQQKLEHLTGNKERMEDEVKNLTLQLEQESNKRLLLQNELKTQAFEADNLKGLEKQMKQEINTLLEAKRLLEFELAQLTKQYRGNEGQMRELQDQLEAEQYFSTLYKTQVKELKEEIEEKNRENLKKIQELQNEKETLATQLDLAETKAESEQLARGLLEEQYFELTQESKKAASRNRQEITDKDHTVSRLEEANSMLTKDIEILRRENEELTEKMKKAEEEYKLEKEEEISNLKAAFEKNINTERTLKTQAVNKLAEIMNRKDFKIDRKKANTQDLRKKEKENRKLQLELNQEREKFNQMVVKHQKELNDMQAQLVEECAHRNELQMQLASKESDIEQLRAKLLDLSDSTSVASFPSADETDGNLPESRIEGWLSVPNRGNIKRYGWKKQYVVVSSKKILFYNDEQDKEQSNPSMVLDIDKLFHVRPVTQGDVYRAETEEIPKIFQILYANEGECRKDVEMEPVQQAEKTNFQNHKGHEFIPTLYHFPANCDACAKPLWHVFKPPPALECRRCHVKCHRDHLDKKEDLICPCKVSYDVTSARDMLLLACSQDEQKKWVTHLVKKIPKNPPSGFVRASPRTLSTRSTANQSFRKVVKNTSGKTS
human Tropomyosin Receptor Kinase A (TRKA), NTRK1 (gene 4914), sequence (P04629 whole entry, looked up): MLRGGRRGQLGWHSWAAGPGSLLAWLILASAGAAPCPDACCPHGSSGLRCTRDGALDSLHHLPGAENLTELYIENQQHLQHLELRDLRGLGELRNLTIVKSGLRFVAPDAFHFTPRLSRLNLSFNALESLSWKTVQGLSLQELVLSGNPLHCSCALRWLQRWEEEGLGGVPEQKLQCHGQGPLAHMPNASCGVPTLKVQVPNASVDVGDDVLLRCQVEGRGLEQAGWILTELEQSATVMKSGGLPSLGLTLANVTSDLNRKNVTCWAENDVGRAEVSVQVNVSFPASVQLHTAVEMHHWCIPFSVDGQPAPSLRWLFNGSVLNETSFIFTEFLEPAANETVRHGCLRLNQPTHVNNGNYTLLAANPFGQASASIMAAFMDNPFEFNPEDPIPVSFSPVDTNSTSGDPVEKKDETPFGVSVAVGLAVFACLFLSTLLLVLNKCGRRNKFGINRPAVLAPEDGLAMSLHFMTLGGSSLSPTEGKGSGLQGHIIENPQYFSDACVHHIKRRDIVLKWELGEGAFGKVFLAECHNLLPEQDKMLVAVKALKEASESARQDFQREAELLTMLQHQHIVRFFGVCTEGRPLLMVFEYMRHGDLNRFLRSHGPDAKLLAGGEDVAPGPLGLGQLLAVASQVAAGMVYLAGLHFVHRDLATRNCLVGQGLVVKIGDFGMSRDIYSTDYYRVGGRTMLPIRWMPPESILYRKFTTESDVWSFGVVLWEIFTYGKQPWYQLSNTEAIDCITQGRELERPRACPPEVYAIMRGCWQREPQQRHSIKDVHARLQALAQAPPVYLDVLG
human Tyrosine Protein Kinase Receptor Tie-2 (Tie2), TEK (gene 7010), sequence (Q02763 whole entry, looked up): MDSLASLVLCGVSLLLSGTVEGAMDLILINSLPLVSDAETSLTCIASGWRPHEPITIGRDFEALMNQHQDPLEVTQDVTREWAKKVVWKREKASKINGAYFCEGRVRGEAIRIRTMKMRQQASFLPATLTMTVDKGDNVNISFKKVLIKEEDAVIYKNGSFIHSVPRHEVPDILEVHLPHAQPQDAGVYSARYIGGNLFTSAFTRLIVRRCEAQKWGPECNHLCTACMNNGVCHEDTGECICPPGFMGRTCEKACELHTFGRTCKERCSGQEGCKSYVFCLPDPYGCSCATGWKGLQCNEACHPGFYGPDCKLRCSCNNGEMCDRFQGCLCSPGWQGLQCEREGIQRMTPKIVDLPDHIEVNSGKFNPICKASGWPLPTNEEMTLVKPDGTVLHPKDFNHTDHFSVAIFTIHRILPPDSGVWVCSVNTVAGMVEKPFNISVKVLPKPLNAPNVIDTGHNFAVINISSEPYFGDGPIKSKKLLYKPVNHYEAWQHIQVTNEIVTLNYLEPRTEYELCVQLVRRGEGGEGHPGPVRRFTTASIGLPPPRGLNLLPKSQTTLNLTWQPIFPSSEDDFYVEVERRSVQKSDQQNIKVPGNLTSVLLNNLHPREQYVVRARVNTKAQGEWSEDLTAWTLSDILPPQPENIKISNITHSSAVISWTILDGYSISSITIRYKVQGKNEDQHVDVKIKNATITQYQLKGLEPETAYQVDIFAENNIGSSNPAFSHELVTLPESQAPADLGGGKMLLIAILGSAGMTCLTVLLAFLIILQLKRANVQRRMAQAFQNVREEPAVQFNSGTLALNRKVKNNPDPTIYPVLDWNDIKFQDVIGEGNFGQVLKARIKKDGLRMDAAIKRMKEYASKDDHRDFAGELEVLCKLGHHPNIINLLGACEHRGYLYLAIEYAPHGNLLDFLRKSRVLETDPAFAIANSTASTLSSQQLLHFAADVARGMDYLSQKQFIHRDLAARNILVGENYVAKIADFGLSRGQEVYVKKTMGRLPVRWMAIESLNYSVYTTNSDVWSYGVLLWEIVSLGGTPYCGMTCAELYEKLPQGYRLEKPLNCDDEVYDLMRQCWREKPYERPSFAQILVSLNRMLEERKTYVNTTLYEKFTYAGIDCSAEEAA
human Raf-1 Proto-Oncogene, serine/threonine Kinase (RAF1), RAF1 (gene 5894), sequence (P04049 whole entry, looked up): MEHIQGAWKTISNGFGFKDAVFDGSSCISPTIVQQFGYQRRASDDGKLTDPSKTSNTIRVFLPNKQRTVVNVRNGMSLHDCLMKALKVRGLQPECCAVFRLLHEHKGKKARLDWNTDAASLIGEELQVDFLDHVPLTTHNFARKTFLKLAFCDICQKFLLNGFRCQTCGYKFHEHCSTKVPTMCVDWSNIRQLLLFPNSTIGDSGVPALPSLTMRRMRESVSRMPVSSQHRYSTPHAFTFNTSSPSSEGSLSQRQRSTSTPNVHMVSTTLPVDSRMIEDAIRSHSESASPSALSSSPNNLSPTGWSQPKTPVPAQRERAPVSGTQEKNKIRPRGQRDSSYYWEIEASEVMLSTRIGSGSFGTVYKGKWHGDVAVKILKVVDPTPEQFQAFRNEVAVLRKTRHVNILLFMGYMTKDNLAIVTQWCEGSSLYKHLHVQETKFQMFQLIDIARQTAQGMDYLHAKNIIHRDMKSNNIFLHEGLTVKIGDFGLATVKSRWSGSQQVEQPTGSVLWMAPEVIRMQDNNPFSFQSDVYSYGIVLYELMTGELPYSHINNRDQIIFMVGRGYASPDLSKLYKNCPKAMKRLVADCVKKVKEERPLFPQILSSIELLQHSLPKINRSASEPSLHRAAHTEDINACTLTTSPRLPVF
human Sirtuin 3 (SIRT3), SIRT3 (gene 23410), sequence (Q9NTG7 whole entry, looked up): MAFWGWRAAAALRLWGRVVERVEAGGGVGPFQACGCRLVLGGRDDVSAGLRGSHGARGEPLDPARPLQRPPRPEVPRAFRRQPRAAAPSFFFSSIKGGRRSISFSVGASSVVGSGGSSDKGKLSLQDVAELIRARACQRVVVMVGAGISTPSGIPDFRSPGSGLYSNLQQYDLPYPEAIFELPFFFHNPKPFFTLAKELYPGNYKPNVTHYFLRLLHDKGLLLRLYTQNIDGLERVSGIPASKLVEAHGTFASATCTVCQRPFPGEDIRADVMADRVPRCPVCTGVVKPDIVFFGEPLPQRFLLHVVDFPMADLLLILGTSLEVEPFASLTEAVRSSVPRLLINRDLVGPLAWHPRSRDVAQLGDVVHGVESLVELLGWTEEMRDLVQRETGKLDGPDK
human Sirtuin 2 (SIRT2), SIRT2 (gene 22933), sequence (Q8IXJ6 whole entry, looked up): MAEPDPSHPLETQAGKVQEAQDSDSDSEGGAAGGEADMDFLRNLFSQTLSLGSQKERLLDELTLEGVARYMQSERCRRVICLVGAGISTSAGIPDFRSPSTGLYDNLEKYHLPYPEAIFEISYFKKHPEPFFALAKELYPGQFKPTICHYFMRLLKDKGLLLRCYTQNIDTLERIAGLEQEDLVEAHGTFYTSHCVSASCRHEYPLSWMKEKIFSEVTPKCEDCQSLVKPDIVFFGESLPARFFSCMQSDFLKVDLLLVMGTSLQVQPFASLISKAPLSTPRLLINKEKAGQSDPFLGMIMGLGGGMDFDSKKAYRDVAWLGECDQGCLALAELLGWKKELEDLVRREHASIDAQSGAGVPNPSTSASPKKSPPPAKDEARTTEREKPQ

CC(C)C1(C)N=C(c2ncccc2C(=O)O)NC1=O (configuration not stated)
outcome [1]: inactive

COC(=O)N(C(=O)N1CO[C@@]2(C(=O)OC)Cc3cc(Cl)ccc3C2=N1)c1ccc(OC(F)(F)F)cc1
AC50 [2]: 28.7 µM (active)

COc1ccc(-c2ccccc2)cc1NNC(=O)OC(C)C
outcome [3]: inactive

O=C1C2CC=CCC2C(=O)N1SC(Cl)(Cl)Cl (configuration not stated)
outcome [4]: inactive
AC50 [5]: 13 µM (active)
AC50 [6]: 13.3 µM (active)
AC50 [7]: 39.5 µM (active)

CCCCC(C#N)(Cn1cncn1)c1ccc(Cl)cc1 (configuration not stated)
AC50 [7]: 10.4 µM (active)
AC50 [2]: 19.5 µM (active)

N#Cc1c(Cl)cccc1Cl
outcome [8]: inactive

OC(c1ccc(Cl)cc1)(c1ccc(Cl)cc1)C(Cl)(Cl)Cl
outcome [1]: inactive

CCCN(CC)CC1COC2(CCC(C(C)(C)C)CC2)O1 (configuration not stated)
outcome [9]: inactive

CN=C=S
outcome [8]: inactive
outcome [3]: inactive
outcome [6]: inactive

CS(=O)(=O)c1ccc(C(=O)C2C(=O)CCCC2=O)c([N+](=O)[O-])c1
outcome [3]: inactive

CC(C)Nc1nc(Cl)nc(NC(C)C)n1
outcome [2]: inactive

CN/C(=N\[N+](=O)[O-])NCc1cnc(Cl)s1
outcome [3]: inactive

Nc1cnn(-c2ccccc2)c(=O)c1Cl
outcome [1]: inactive

CCOc1nc(F)cc2nc(S(=O)(=O)Nc3c(Cl)cccc3Cl)nn12
outcome [8]: inactive

CC1(C)C(C=C(Cl)Cl)C1C(=O)OC(C#N)c1cccc(Oc2ccccc2)c1 (configuration not stated)
outcome [3]: inactive
outcome [7]: inactive
outcome [1]: inactive

CCOP(=S)(OCC)Oc1nc(Cl)n(C(C)C)n1
outcome [10]: inactive

CCCCOCN(C(=O)CCl)c1c(CC)cccc1CC
outcome [10]: inactive

COC(=O)c1c(C(F)F)nc(C(F)(F)F)c(C2=NCCS2)c1CC(C)C
outcome [3]: inactive

Nc1c(Cl)c(Cl)nc(C(=O)O)c1Cl
outcome [1]: inactive

CCOC(=O)C(C)OC(=O)c1cc(Oc2ccc(C(F)(F)F)cc2Cl)ccc1[N+](=O)[O-] (configuration not stated)
outcome [10]: inactive
outcome [3]: inactive

CCCC(=NOCC)C1=C(O)CC(CC(C)SCC)CC1=O (configuration not stated)
outcome [8]: inactive
outcome [4]: inactive
outcome [3]: inactive

CC(C)(C)C(=O)C(Oc1ccc(Cl)cc1)n1cncn1 (configuration not stated)
outcome [9]: inactive

COP(=S)(OC)SCn1nnc2ccccc2c1=O
outcome [8]: inactive
outcome [3]: inactive

CCC(C)n1c(=O)[nH]c(C)c(Br)c1=O (configuration not stated)
outcome [8]: inactive

CCCCC(O)(Cn1cncn1)c1ccc(Cl)cc1Cl (configuration not stated)
AC50 [5]: 15.9 µM (active)
outcome [7]: inactive
AC50 [2]: 21.9 µM (active)

Clc1nc(Cl)nc(Nc2ccccc2Cl)n1
outcome [7]: inactive
AC50 [2]: 7.05 µM (active)

COP(=S)(OC)Oc1ccc([N+](=O)[O-])c(C)c1
AC50 [5]: 12.1 µM (active)
